Laboratory results published in article PMC7862700, “An all-to-all approach to the identification of sequence-specific readers for epigenetic DNA modifications on cytosine”.

How the values were obtained:
Experiment in all cases: DAPPL (digital affinity profiling via proximity ligation, sequencing); 10 mM Tris-HCl pH 7.5, 50 mM NaCl, 1 mM DTT, 4% glycerol, room temperature, 30 min; GST-TFs on glutathione beads, 16-mer random dsDNA library, 0.1% formaldehyde crosslink after washing; high values mean tight binding
Conditions in all cases: protein: recombinant; tags: N-terminal GST; dsDNA, one strand shown
FLI1 = target: T1, FLI1 (Homo sapiens, UniProt Q01543 1-452)
T1 sequence: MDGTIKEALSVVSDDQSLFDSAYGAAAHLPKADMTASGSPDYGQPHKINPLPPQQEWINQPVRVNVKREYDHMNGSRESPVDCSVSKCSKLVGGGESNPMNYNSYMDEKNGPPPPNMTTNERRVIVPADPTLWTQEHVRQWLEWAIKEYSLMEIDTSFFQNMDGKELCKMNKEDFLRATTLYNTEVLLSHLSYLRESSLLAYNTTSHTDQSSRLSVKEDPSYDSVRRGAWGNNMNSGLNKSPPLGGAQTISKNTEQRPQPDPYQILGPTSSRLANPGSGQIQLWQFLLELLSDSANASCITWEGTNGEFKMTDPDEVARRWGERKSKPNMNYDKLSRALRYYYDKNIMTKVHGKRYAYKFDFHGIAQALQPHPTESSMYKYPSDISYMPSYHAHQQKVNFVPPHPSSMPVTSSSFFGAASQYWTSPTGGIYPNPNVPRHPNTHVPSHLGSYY
Method in brief: (§1)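 Human transcription factors fused to GST were expressed in yeast, captured on glutathione beads, given DNA barcodes and pooled with a GST-only negative control. Pools were incubated with 200 nmole of a 16-mer random double-stranded DNA library in Tris/NaCl/DTT/glycerol buffer at room temperature for 30 min. They were then washed, crosslinked with 0.1% formaldehyde, proximity-ligated (BsaI/T4 ligase, 1 h, 37 °C), PCR-amplified and sequenced on an Illumina NextSeq500. Binding signal is each 6-mer's read frequency for a factor divided by its frequency for the GST control.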

GABPA = target: T2, GABPA (Homo sapiens, UniProt Q06546 1-454)
T2 sequence: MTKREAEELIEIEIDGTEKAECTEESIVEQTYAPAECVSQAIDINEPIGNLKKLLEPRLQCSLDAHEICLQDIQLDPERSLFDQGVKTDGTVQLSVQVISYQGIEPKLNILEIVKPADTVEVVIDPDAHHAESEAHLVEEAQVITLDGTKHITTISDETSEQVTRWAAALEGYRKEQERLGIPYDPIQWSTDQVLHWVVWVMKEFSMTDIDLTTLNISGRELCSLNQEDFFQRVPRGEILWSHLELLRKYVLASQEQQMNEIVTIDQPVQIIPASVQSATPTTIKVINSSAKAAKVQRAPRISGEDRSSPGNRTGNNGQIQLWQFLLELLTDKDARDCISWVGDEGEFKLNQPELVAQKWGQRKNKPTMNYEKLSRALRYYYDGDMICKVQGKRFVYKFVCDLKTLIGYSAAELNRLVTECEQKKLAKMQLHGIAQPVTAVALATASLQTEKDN
Method in brief: as §1

SPIC = target: T3, SPIC (Homo sapiens, UniProt Q8N5J4 1-248)
T3 sequence: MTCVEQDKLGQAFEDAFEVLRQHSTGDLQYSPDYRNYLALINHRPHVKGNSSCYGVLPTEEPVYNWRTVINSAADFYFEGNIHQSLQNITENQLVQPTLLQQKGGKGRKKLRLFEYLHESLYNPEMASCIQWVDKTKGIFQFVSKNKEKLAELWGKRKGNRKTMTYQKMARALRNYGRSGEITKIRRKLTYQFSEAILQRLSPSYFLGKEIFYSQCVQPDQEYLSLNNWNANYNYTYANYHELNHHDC
Method in brief: as §1

ERF = target: T4, ERF (Homo sapiens, UniProt P50548 1-548)
T4 sequence: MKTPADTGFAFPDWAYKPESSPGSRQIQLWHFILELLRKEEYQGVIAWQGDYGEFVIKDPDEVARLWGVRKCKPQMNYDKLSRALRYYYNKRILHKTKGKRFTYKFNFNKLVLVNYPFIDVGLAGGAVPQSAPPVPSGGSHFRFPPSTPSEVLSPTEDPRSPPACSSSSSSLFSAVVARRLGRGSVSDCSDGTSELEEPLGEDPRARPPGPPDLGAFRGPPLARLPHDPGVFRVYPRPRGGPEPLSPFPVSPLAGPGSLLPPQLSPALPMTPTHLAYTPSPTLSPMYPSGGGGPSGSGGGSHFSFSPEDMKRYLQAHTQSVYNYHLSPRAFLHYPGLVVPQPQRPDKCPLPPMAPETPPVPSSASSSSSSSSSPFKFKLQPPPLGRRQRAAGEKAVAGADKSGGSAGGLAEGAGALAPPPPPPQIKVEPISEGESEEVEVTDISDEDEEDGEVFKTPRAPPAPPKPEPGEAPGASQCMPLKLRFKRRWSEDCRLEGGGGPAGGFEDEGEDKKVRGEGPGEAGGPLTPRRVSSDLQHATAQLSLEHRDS
Method in brief: as §1

ELF4 = ELF4 (Homo sapiens, UniProt Q99607 1-663)
Method in brief: as §1

ETV7 = target: T5, ETV7 (Homo sapiens, UniProt Q9Y603 1-341)
T5 sequence: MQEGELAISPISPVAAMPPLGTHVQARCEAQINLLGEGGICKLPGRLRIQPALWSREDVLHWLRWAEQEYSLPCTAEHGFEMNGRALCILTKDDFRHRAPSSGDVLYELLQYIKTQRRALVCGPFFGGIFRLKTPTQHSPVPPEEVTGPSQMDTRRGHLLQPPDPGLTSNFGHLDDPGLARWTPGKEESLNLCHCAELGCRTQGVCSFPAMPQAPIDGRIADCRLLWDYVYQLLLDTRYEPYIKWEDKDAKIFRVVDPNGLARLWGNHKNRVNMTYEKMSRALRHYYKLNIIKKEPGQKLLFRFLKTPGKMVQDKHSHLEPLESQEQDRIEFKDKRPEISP
Method in brief: as §1

ERG = target: T6, ERG (Homo sapiens, UniProt P11308 1-479)
T6 sequence: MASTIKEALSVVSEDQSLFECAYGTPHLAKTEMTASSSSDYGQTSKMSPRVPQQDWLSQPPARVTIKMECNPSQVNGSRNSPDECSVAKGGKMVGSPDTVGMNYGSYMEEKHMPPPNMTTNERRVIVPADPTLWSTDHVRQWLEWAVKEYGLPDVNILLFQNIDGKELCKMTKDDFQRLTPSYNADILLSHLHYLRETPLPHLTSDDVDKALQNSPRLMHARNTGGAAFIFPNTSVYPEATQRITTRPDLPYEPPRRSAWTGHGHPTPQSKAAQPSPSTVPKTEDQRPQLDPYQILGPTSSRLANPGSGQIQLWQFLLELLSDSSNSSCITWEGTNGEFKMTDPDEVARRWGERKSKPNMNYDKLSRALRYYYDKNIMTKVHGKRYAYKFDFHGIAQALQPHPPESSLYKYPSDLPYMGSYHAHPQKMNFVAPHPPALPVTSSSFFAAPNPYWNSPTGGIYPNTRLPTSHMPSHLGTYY
Method in brief: as §1

ELK4 = target: T7, ELK4 (Homo sapiens, UniProt P28324-2 1-405)
T7 sequence: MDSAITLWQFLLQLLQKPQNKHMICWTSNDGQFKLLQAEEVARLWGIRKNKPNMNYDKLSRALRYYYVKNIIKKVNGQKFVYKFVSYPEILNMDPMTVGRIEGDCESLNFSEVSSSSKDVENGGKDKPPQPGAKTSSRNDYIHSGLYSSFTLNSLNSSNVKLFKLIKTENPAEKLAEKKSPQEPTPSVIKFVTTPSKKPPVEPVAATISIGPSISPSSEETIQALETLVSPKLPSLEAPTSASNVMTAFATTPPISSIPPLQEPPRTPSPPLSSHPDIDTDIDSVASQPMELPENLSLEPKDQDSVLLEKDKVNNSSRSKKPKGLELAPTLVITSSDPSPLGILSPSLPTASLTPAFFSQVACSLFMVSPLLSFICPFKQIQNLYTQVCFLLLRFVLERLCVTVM
Method in brief: as §1

ETV3L = target: T8, ETV3L (Homo sapiens, UniProt Q6ZN32 1-361)
T8 sequence: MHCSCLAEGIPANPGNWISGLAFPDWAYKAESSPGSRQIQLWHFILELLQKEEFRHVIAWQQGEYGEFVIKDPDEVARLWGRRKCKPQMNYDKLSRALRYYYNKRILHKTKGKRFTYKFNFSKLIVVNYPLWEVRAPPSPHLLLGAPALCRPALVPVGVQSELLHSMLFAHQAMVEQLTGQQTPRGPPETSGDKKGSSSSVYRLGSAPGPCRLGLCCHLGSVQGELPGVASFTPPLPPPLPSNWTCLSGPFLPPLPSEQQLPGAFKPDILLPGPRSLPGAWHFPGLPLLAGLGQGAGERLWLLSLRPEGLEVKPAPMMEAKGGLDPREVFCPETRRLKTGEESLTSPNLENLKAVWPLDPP
Method in brief: as §1

ETV6 = ETV6 (Homo sapiens, UniProt P41212 1-452)
Method in brief: as §1

ELK3 = target: T9, ELK3 (Homo sapiens, UniProt P41970 1-407)
T9 sequence: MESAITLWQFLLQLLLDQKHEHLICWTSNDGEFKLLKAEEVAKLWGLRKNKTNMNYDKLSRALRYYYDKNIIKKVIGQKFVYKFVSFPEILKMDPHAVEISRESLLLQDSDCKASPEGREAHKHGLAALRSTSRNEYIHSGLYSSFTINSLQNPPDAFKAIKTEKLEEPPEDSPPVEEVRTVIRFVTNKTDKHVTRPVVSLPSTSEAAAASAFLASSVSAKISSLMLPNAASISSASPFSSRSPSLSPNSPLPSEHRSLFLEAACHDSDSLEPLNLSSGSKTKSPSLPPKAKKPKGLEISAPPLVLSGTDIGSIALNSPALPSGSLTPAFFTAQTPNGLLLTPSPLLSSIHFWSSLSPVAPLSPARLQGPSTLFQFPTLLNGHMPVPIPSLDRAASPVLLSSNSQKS
Method in brief: as §1

ETV1 = ETV1 (Homo sapiens, UniProt P50549 1-477)
Method in brief: as §1

Chain of ELF4 (Q99607 whole entry): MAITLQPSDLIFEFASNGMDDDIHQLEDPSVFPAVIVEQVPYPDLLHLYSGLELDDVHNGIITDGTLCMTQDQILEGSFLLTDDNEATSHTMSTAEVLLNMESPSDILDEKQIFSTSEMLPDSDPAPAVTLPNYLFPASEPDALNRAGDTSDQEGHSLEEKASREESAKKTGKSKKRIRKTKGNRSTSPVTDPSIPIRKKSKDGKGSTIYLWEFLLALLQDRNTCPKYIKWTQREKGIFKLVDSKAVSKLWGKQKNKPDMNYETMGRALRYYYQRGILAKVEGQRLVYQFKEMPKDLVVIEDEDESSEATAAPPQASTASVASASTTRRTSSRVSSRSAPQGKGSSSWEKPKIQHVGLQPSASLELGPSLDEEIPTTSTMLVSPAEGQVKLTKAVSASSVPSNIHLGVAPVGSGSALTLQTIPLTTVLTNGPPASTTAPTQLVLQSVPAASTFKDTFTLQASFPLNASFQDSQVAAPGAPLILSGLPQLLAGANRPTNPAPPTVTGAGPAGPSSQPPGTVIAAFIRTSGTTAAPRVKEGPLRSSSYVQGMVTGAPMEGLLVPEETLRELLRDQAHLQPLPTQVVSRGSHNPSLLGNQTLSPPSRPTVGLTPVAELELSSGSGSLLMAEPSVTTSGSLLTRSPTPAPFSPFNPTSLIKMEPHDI
Chain of ETV6 (P41212 whole entry): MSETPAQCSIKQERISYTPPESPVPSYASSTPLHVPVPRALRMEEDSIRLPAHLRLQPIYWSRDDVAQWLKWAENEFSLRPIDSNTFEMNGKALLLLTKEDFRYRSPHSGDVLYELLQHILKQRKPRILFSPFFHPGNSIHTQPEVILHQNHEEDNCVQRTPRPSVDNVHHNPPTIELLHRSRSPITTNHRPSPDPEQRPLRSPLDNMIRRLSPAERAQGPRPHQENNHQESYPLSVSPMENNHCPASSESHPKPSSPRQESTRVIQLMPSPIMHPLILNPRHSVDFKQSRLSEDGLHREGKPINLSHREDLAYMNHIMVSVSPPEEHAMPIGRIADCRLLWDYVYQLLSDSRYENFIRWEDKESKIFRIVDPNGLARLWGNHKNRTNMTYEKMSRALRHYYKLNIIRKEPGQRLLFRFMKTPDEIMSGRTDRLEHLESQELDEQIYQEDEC
Chain of ETV1 (P50549 whole entry): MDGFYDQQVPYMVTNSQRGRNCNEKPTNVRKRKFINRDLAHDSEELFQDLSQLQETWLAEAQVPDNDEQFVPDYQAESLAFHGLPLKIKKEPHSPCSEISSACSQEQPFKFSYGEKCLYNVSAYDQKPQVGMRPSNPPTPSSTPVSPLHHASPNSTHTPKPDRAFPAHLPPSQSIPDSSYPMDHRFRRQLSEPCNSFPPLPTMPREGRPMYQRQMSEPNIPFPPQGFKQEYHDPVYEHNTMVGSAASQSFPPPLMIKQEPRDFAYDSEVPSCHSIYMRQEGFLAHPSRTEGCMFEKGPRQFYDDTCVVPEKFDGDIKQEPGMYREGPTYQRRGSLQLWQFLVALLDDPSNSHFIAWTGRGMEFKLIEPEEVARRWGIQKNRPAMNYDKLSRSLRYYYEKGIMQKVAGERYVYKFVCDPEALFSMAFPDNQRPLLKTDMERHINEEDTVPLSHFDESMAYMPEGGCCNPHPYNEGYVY

CCAAGT
binding signal (FLI1): 1.02 fold enrichment (6-mer frequency, TF over GST control)

CTGTAG
binding signal (GABPA): 1.03 fold enrichment (6-mer frequency, TF over GST control)
binding signal (SPIC): 1.08 fold enrichment (6-mer frequency, TF over GST control)
binding signal (ERF): 1.02 fold enrichment (6-mer frequency, TF over GST control)

TAGGCC
binding signal (GABPA): 1.02 fold enrichment (6-mer frequency, TF over GST control)
binding signal (ELF4): 1.01 fold enrichment (6-mer frequency, TF over GST control)
binding signal (ETV7): 1.03 fold enrichment (6-mer frequency, TF over GST control)

GTGCCC
binding signal (GABPA): 1.01 fold enrichment (6-mer frequency, TF over GST control)
binding signal (ERG): 1.08 fold enrichment (6-mer frequency, TF over GST control)
binding signal (ELF4): 1.03 fold enrichment (6-mer frequency, TF over GST control)
binding signal (ELK4): 1.07 fold enrichment (6-mer frequency, TF over GST control)
binding signal (ETV3L): 1 fold enrichment (6-mer frequency, TF over GST control)
binding signal (ETV7): 1.01 fold enrichment (6-mer frequency, TF over GST control)
binding signal (ETV6): 1 fold enrichment (6-mer frequency, TF over GST control)

AGCGGC
binding signal (ELK3): 1.03 fold enrichment (6-mer frequency, TF over GST control)
binding signal (ELK4): 1 fold enrichment (6-mer frequency, TF over GST control)
binding signal (ETV1): 1.09 fold enrichment (6-mer frequency, TF over GST control)
binding signal (ETV3L): 1.01 fold enrichment (6-mer frequency, TF over GST control)
binding signal (ETV7): 1.01 fold enrichment (6-mer frequency, TF over GST control)
binding signal (ETV6): 1.15 fold enrichment (6-mer frequency, TF over GST control)
